Values without a mark were called inactive. No rule for the calls is given here.
The compounds below were run against L-lactate dehydrogenase (Plasmodium falciparum (isolate CDC / Honduras)) (UniProt Q27743) (assay: PfLDH activity inhibition – cell lysate, 3D7 strain, counter-screen for P. falciparum growth inhibition project (AID 2304;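 also: 0% = vehicle and 100% = reference inhibitor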)). Conditions: P. falciparum 3D7 crude extract, LDH APAD/NBT absorbance; at 2 µM; stronger effect = higher value.
L-lactate dehydrogenase (Plasmodium falciparum (isolate CDC / Honduras)), sequence (Q27743 whole entry, looked up): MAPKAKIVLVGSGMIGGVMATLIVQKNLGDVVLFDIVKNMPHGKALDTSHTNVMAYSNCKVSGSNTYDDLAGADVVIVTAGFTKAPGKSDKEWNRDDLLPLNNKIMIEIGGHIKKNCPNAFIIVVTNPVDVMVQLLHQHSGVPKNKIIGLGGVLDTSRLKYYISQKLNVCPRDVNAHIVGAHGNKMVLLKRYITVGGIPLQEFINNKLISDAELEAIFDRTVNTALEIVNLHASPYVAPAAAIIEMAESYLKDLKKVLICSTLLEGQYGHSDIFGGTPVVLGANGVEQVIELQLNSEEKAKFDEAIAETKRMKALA

With `Cc1nc(-c2nc(NCc3ccncc3)ncc2-c2ccsc2)sc1C` as the compound, how does the inhibition read?
The inhibition was 2%.

How did the inhibition turn out when `CN(Cc1ccccc1)C1CCN(c2cc(NC(=O)c3cccc(F)c3)ccn2)CC1` was run?
Its inhibition is -2%.

`FC(F)(F)c1ccc2nc(-c3ccc(-c4cccc(CN5CCC(CCN6CCCCC6)CC5)c4)cc3)[nH]c2c1` was tested. Which inhibition did it give?
Its inhibition is -5%.

How did the inhibition turn out when `COCCCNC(=O)C1CCN(C(c2ccc(Cl)cc2)c2ccc(Cl)cc2)CC1` was run?
The inhibition was 0%.

Which inhibition does the source give for `NOCCCOc1ccccc1` here?
The inhibition was -4%.

With `Cc1ccc(-c2ccc(NC(=O)N3CCc4cc(Br)c(N5CCN(C)CC5)cc43)cc2)cn1` as the compound, how does the inhibition read?
The inhibition was -3%.

With `CCC(C)(C)c1ccc(OCCCC(=O)Nc2ccc(Cl)c([N+](=O)[O-])c2)c(C(C)(C)CC)c1` as the compound, how does the inhibition read?
The inhibition was -8%.

With `C=C(C)C1CC=C(CN2CCC(N3CCc4cc(NC(=O)c5cc(C)on5)ccc43)C2)CC1` (centres undefined) as the compound, how does the inhibition read?
Its inhibition is 0%.

Which inhibition does the source give for `NC(=O)c1ccsc1NC(=O)CNC(c1ccc(F)cc1)c1cccs1` (centres undefined) here?
The inhibition was -2%.

For `COc1ccc(NC(=O)Nc2ccc(-c3ccncc3)c(C(F)(F)F)c2)cc1N1CCN(C)CC1`, which inhibition is on record?
Its inhibition is 2%.

With `Nc1nc(N)c2c(CCc3ccc(Cl)c(Cl)c3)cccc2n1` as the compound, how does the inhibition read?
Its inhibition is 6%.

For `CC(C)(C)c1ccc(CNCC(C)(C)c2nc(-c3ccc(Cl)c(O)c3)c(-c3ccnc(N)n3)[nH]2)cc1`, which inhibition is on record?
The inhibition was -7%.

`COc1ccc(Nc2nccc(-c3ccc(NC(=O)c4cc5cc(F)ccc5[nH]4)cc3)n2)cc1` was tested. Which inhibition did it give?
The inhibition was -2%.

Which inhibition does the source give for `CC(C)N(Cc1ccc(-c2ccc(C(F)(F)F)cc2)cc1)C(=O)Cn1c(CCc2cccc(F)c2F)cc(=O)c2ccc(CCCN3CCCCC3)cc21` here?
The inhibition was 7%.

Source: PubChem BioAssay
